Assay [1] in a line: AP1 Signaling Pathway (AID 357). Note: % is set by controls: 0 for no effect and ±100 for the full control effect. The method in brief:
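ME-180 cells with beta-lactamase reporter under AP-1 response element, stimulated with EC50 EGF; compounds tested in titration series, 5 h at 37 °C. CCF4 substrate added 2.5 h at room temperature; 460/530 nm emission ratio gave %activity and AC50.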

Assay [2] addresses Cytochrome P450 1A2 (Homo sapiens) (UniProt P05177). The experiment in a line: p450-cyp1a2 (AID 410; calls by dose curve; note: potency is the fitted concentration of half-maximal effect;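 for activity change, negative = inhibition: -100% = full effect of reference inhibitor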). In a few lines: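 Read-out is luminescence from luciferin produced by CYP1A2 demethylation of Luciferin-ME (100uM, at Km). Detection reagent stopped the 60 min NADPH-dependent reaction; signals were normalized to 57 uM furafylline.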
Assay [3] is described as follows: NFAT Signaling Pathway (AID 444).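 Note: carbachol stimulus at about its EC50 of 1 µM final; % is set by controls: 0 for no effect and ±100 for the full control effect.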 The conditions noted are these: Jurkat NFAT-bla M1, carbachol, beta-lactamase ratio, 5 h. In a few lines:
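Jurkat cells with NFAT-driven β-lactamase reporter and co-expressed M1 receptor, stimulated with carbachol (final 1 uM, ~EC50), compound titration, 5 h at 37 °C. CCF4 loaded 1 h at RT; 460/530 nm ratio gave %activity and AC50.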

The nature of assay [4]: Stat Signaling Pathway (AID 446).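 Note: ME-180 cervical cancer cells given 40 pM IL-6 alongside compound; SIE-controlled beta-lactamase reporter measured as 460/530 nm FRET emission ratio; % is set by controls: 0 for no effect and ±100 for the full control effect.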 In a few lines:
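Overnight-plated ME-180 cells bearing a STAT Inducible Element beta-lactamase reporter; 5 h co-exposure to compound and 40 pM IL-6; values normalized to 300 pM IL-6 and 125 nM JAK inhibitor controls.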

Assay [5] concerns the target Glucocorticoid receptor (Homo sapiens) (UniProt P04150). The experiment in a line: GR-GFP Redistribution (AID 450;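 active = compounds whose dose series gives a full or clear partial fitted curve of increased nuclear translocation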; note: potency is the fitted concentration of half-maximal effect). The conditions noted are these: U2OS GR-GFP nuclear translocation, laser cytometry, 2 h.
For assay [6] the target is unchanged. The experiment in a line: GR-EFC Redistribution (AID 451; calls by dose curve; note: potency is the fitted concentration of half-maximal effect). The conditions noted are these: CHO-K1 GR-EFC translocation, beta-gal luminescence, 2 h. The method in brief: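 CHO-K1 cells expressing nuclear EA and GR-ED fragments of b-gal; compounds titrated up to 46 uM final, 2 h at 37 C. GR nuclear translocation read as complemented b-gal luminescence after 1 h RT detection.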

Assay [7] has as its target Mitogen-activated protein kinase 10 (Mus musculus) (UniProt Q61831). The experiment in a line: JNK3 AlphaScreen Assay (AID 530).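 Note: kinase came from lysate of stimulated human HepG2 cells; signal reports phosphorylation of biotinylated GST-cJun 1-79 at Ser73 with 10 µM ATP; % is set by controls: 0 for no effect and ±100 for the full control effect.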 In a few lines:
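HepG2 lysate (IL-1b/TNFa pre-activated) + biotin-GST-cJun 1-79 + anti-pSer73 cJun; cpd titration, 15 min RT; ATP 10 uM start; Tris pH 7.6, MgCl2, DTT, vanadate; beads in EDTA buffer; AlphaScreen.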
On the technique in general: Bead proximity is the source of the signal in Alpha formats.

In assay [8] the target is 3',5'-cyclic-AMP phosphodiesterase 4B (Homo sapiens) (UniProt Q07343). The experiment in a line: qHTS Assay for Inhibitors of PDE-IV (AID 607; active = well fitted activation curve with a large enough effect in the main read-out, with a control signal flat, not every such curve was filed as active; note: % of control where 0% means no effect). The method in brief:
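Live HEK293 cells with a modified cyclic nucleotide-gated (CNG) channel report intracellular cAMP via membrane-potential dye fluorescence (ex 535/em 590 nm). Endogenous PDE-IV was targeted. Compounds were tested at up to 22.9 uM final; RO 20-1724 100 uM served as control.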
On the technique in general: In qHTS, concentration-response curves come from the screen itself.

Assay [9] in a line: qHTS Assay for Lipid Storage Modulators (AID 1519; calls by dose curve). The note with it: Drosophila S3 cells, BODIPY lipid droplet/cell ratio, laser cytometry, cells loaded with oleic acid. In a few lines: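 Cells seeded at 5,000 per well were treated with compounds over a concentration series and loaded with oleic acid (400 uM, as added). Lipid droplet fluorescence (488 nm excitation, 500-530 nm channel) was read by laser-scanning cytometry and normalized to 20 uM Triacsin C.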

For assay [10], the target named is ATP-dependent 6-phosphofructokinase (Trypanosoma brucei brucei) (UniProt O15648). Description: qHTS Assay to Find Inhibitors of T. brucei phosphofructokinase: hit validation (AID 492961; active = well fitted curve in the direction sought with a large enough effect; an effect the other way counts as inactive or inconclusive). In a few lines:
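Inhibition of parasite PFK is measured as reduced ADP formation, quantified via luciferase after ATP depletion. Assay used 0.1 mM ATP, 0.5 mM F6P, 1.25 nM enzyme, 45 min incubation.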

The target of assay [11] is Ubiquitin carboxyl-terminal hydrolase 1 (Homo sapiens) (UniProt O94782). The experiment in a line: Inhibitors of USP1/UAF1: Pilot qHTS (AID 504865; active = well fitted curve in the direction sought with a large enough effect; an effect the other way counts as inactive or inconclusive;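 note: rhodamine fluorescence freed from ubiquitin-rhodamine substrate followed over time; top concentration of the series differs between compounds; % is set by controls: 0 for no effect and ±100 for the full control effect; nearly all actives have a fitted effect of over 35% in size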). The method in brief:
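1nM USP1/UAF1 + cpd, 15 min RT; start w/ Ub-Rho 150nM final; kinetic FL 480/540 nm, 6 reads q60 s. Buffer 50mM HEPES pH 7.8, 0.5mM EDTA, 1mM TCEP, 0.01% Tween-20, 0.1 mg/ml BSA.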

The target of assay [12] is Luciferin 4-monooxygenase (Photinus pyralis) (UniProt P08659). Description: Biochemical firefly luciferase enzyme assay for NPC (AID 624030; active = well fitted curve in the direction sought with a large enough effect; an effect the other way counts as inactive or inconclusive;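 note: purified P. pyralis luciferase at 10 nM with luciferin and ATP substrate; 0% = DMSO and -100% = full luciferase inhibition by PTC124 control; nearly all actives have a fitted effect of over 70% in size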). The method in brief:
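Purified P. pyralis luciferase at 10 nM in 50 mM Tris Acetate (final), luminescence read within 5 minutes of enzyme addition to compounds. Activity normalised to PTC124 versus DMSO; concentration-response curves classed by r2, magnitude and activity.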

Assay [13] in a line: S16 Schwann cell PMP22 intronic element firefly luciferase assay (AID 624032; active = well fitted curve in the direction sought with a large enough effect; an effect the other way counts as inactive or inconclusive;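 note: plate controls were DMSO for no effect and PTC124 positive control mean for full effect; nearly all actives have a fitted effect of over 30% in size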). In a few lines: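 Rat S16 Schwann cells stably carrying firefly luciferase driven by a PMP22 intronic element, in 10% FBS, treated 24 h at 37 C. ONE-Glo luminescence normalized to PTC124 control and DMSO (0%); curves classed by r2, magnitude and activity.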
A short description of assay [14]: qHTS profiling for inhibitors of Plasmodium falciparum proliferation (AID 504749; active = well fitted curve in the direction sought with a large enough effect; an effect the other way counts as inactive or inconclusive;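 note: 0% = DMSO vehicle and full inhibition = artemisinin control; nearly all actives have a fitted effect of over 60% in size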). The conditions noted are these: P. falciparum in erythrocytes, SYBR Green DNA, 72 h, at 12.8 µM (top of the series). In a few lines:
(§1)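 SYBR Green fluorescence (ex 485 nm, em 535 nm) reports parasite DNA after 72 h compound exposure of infected red cells at 0.3% parasitemia, 2.5% hematocrit; signal normalized to 0.29 uM artemisinin and vehicle wells.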

In a further assay the test system is C2A. Described as above. The note with it: P. falciparum in erythrocytes, SYBR Green DNA, 72 h; series mostly up to 28.7 µM. In a few lines:
as §1

Another assay has as its system CP192. The assay is described as above. The note with it: P. falciparum in erythrocytes, SYBR Green DNA, 72 h; series mostly up to 28.7 µM. The method in brief: as §1
Another assay has as its system CP262. The description is as above. The conditions noted are these: P. falciparum in erythrocytes, SYBR Green DNA, 72 h; series mostly up to 28.7 µM. In a few lines: as §1
The next assay has as its system CP286. The assay is described as above. The note with it: P. falciparum in erythrocytes, SYBR Green DNA, 72 h; series mostly up to 28.7 µM. In a few lines: as §1
The next assay deals with FAB9. The description is as above. The note with it: P. falciparum in erythrocytes, SYBR Green DNA, 72 h; series mostly up to 28.7 µM. The method in brief: as §1
[15] abbreviates: measured here: cell count channel max response.
Where [16] appears, read: measured here: lipid channel max response.

Where “and” joins values, the source holds several entries; their conditions need not be identical. Equal entries are not always repeated. Inconclusive results are not listed. More than one record can exist for a structure, and the calls need not agree. Calls of active or inactive are those of the source. Unless noted, calls come from the whole dose curve; as a rule, active = well fitted curve in either direction with a large enough effect (not every such curve was filed as active); inconclusive = small, poorly fitted or top-dose-only effect, or another doubt; inactive = flat fitted curve, though single readings scatter. Some results are limits rather than exact numbers.

Cytochrome P450 1A2 (Homo sapiens), sequence (P05177 whole entry, looked up): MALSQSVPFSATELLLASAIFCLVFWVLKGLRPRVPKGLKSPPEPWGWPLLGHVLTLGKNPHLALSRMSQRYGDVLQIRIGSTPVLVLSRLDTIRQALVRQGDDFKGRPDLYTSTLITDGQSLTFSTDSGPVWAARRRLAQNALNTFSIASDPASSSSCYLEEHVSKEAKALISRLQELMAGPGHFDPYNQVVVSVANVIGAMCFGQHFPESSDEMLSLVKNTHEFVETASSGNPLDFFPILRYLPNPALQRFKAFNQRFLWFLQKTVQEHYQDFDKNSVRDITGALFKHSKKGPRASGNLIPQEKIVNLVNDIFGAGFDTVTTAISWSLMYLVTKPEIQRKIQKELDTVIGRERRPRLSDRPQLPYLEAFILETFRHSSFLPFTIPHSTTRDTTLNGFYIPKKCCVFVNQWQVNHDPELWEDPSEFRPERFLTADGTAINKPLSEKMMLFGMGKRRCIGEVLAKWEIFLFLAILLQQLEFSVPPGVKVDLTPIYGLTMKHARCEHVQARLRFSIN
3',5'-cyclic-AMP phosphodiesterase 4B (Homo sapiens), sequence (Q07343 whole entry, looked up): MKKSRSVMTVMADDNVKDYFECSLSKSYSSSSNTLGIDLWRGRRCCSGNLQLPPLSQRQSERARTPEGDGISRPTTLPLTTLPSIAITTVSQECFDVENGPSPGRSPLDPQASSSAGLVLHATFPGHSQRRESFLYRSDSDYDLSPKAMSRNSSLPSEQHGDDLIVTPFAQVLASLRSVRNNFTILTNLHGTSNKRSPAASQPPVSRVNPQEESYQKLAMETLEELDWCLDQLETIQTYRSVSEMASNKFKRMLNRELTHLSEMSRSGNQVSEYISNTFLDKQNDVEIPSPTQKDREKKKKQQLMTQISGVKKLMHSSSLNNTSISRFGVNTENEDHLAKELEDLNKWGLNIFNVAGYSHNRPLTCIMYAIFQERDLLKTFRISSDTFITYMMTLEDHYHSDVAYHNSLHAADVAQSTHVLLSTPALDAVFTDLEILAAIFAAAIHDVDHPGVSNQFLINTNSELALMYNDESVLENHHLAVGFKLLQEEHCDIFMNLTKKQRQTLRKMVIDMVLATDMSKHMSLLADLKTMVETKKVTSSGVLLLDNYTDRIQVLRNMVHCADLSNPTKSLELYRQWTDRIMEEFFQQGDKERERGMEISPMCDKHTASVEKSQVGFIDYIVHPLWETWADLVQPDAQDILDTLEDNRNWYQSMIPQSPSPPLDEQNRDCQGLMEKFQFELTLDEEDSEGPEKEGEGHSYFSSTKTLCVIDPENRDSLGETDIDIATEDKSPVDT
Ubiquitin carboxyl-terminal hydrolase 1 (Homo sapiens), sequence (O94782 whole entry, looked up): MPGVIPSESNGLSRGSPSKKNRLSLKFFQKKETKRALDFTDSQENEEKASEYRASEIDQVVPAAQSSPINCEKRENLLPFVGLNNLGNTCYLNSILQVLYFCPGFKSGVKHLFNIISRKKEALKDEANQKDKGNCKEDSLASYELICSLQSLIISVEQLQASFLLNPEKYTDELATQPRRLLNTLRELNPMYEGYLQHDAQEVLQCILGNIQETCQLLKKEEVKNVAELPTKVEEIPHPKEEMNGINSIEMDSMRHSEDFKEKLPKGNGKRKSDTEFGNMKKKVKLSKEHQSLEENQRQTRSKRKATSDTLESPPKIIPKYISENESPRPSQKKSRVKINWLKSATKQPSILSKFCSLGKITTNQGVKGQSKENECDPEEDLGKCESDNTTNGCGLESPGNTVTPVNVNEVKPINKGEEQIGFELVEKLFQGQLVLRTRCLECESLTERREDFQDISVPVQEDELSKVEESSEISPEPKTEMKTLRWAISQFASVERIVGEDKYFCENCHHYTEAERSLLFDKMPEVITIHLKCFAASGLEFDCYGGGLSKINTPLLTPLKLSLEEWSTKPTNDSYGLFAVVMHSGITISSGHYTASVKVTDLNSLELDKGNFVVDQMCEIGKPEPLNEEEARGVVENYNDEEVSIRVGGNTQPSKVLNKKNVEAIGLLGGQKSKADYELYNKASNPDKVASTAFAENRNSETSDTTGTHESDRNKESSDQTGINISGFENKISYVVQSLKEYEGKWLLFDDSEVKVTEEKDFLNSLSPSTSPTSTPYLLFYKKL
Glucocorticoid receptor (Homo sapiens), sequence (P04150 whole entry, looked up, the tested form may be a part): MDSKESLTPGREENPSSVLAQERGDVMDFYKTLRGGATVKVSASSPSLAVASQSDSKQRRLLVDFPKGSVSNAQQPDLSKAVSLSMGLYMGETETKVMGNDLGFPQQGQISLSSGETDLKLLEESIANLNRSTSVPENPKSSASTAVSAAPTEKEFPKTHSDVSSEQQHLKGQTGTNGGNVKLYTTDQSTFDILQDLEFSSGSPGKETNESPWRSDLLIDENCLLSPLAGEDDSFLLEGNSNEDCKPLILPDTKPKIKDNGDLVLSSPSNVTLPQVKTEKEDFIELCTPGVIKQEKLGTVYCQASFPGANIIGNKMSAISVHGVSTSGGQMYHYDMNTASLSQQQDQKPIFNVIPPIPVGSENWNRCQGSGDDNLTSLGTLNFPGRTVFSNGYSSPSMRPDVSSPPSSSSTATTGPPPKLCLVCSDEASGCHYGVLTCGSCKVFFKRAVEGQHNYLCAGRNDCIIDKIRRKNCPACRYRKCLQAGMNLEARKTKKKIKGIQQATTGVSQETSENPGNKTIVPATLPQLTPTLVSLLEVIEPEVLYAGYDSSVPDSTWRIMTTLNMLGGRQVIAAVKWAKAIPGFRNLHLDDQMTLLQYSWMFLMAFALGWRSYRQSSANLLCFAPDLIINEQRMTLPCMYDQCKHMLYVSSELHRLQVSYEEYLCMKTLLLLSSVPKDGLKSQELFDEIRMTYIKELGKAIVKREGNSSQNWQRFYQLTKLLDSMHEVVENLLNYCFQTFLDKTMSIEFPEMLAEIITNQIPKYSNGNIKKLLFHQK
Luciferin 4-monooxygenase (Photinus pyralis), sequence (P08659 whole entry, looked up): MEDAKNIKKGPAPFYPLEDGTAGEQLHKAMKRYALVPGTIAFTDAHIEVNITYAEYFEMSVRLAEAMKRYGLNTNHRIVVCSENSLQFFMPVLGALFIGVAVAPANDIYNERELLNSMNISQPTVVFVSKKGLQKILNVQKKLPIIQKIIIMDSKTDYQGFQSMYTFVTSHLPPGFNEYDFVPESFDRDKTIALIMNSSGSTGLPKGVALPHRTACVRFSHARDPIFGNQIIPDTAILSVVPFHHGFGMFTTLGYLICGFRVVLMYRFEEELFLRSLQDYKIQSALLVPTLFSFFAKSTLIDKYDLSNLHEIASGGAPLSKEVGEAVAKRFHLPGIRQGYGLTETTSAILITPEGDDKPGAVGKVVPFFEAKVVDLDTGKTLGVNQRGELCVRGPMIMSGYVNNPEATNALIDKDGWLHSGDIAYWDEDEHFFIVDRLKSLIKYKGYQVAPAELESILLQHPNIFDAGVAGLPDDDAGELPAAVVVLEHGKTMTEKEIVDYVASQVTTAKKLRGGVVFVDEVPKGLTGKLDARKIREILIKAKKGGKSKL
ATP-dependent 6-phosphofructokinase (Trypanosoma brucei brucei), sequence (O15648 whole entry, looked up): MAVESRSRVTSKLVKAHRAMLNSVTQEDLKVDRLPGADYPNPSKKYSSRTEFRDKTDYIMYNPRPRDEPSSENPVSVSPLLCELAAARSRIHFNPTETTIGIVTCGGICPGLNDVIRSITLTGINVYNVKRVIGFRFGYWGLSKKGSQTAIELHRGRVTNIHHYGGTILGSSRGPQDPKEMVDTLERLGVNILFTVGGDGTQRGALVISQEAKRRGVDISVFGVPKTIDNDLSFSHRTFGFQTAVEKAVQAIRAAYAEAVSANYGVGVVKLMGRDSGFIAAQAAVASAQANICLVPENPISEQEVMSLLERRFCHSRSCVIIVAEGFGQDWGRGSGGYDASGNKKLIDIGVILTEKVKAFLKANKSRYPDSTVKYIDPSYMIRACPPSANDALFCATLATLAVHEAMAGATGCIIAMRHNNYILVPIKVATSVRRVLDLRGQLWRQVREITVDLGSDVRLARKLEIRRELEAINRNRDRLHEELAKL

Take `C[N+]1(C)[C@@H]2CC[C@H]1CC(OC(=O)[C@@H](CO)c1ccccc1)C2` (some centres not stated): the molecule was called inactive in assay [1], in assay [4] and in assay [7]. The Potency entry in [2], in assay [8], in assay [10], in [11], in assay [12] and in assay [13] was “inactive” each time. Also, the Potency result in the assay on C2A, with CP192, with CP262, in the assay on CP286 and in the assay on FAB9 was “inactive” in each case. Also, the activity change, negative = inhibition was -48.4% (active) in assay [3] (at 17.2 µM (top of the series)), -61.2% (active) in assay [3] (at 38 µM (top of the series)) and -3.15% (inactive) in assay [9] (at 25.7 µM (top of the series)). Also, the Potency in assay [5] is > 46 µM (inactive) and > 20.6 µM (inactive); in assay [6], > 46 µM (inactive) and > 20.6 µM (inactive). Further, the max response in [9] (setting [15]) is -7.55%; in assay [9] (setting [16]), -13.1%. Further, the activity, negative = inhibition was -5.22% (inactive) in [14] (parasite line A) and 11.2% (inactive) in [14] (parasite line B).
Consider `COc1cc2c3cc1Oc1cc(ccc1O)C[C@@H]1c4c(cc(OC)c(O)c4Oc4cccc(c4)C[C@H]3N(C)CC2)CC[N+]1(C)C`, for which the outcome in [1], in assay [4] and in assay [7] was inactive. Further, the Potency entry in [2], in assay [8] and in [11] was “inactive” throughout. The figures for the activity change, negative = inhibition in [3] (at 17.2 µM (top of the series)) and in [9] (at 25.7 µM (top of the series)) were -7.53% (inactive) and 0.776% (inactive), respectively. Besides, the Potency in assay [5] and in [6] was > 20.6 µM (inactive) each time. The results for the max response in assay [9] (setting [15]) and in assay [9] (setting [16]) were 15.7% and 13.7%, respectively.
For `c1ccc(N2CCC3(CCNCC3)CC2)cc1`, the molecule was classed as inactive in [1], in assay [4] and in assay [7]. The Potency result in assay [2] and in assay [8] was “inactive” each time. The values for the activity change, negative = inhibition in [3] (at 7.69 µM (top of the series)) and in assay [9] (at 57.5 µM (top of the series)) were -12.2% (inactive) and -3.07% (inactive), respectively. The Potency in assay [6] was > 46 µM (inactive). Further, the max response in [9] (setting [15]) was -7.04%; in [9] (setting [16]) it was -8.78%.
Consider `COc1cc2c(cc1OC)[C@H](C)NCC2`, for which the molecule was called inactive in [1], in [4] and in assay [7]. In addition, the Potency entry in assay [2] was “inactive and 20 µM (active)”; in [5], > 20.6 µM (inactive) and > 46 µM (inactive); in [6] it was > 20.6 µM (inactive) and > 46 µM (inactive). Besides, the results for the activity change, negative = inhibition in [3] (at 17.2 µM (top of the series)) and in assay [9] (at 25.7 µM (top of the series)) were 4.97% (inactive) and -2.81% (inactive), respectively. The Potency result in [8] and in assay [11] was “inactive” throughout. In addition, the max response in assay [9] (setting [15]) was -4.52%; in assay [9] (setting [16]), -9.32%.
Regarding `C=C[C@H]1CN2CC[C@@H]1C[C@H]2[C@@H](O)c1ccnc2ccccc12`, the outcome in [1], in assay [4] and in assay [7] was inactive. Moreover, the Potency entry in assay [2], in assay [8] and in assay [11] was “inactive” in each case. The activity change, negative = inhibition is -25.9% (inactive) in [3] (at 17.2 µM (top of the series)); -1.72% (inactive) and -4.09% (inactive) in assay [9] (at 25.7 µM (top of the series)). Further, the Potency in assay [5] and in assay [6] was > 20.6 µM (inactive) in each case. Besides, the max response in assay [9] (setting [15]) is 9.79% and -10.1%; in assay [9] (setting [16]), 6.74% and -12.1%.
As for `CC(=O)N[C@@H]1CCSC1=O`, the molecule was called inactive in assay [1], in assay [4] and in assay [7]. The Potency result in [2], in assay [8], in [11] and in assay [12] was “inactive” in each case. Moreover, the activity change, negative = inhibition was -13% (inactive) in [3] (at 17.2 µM (top of the series)) and 1.07% (inactive) in [9] (at 25.7 µM (top of the series)). Moreover, the Potency in assay [5] and in assay [6] was > 20.6 µM (inactive) throughout. Also, the values for the max response in assay [9] (setting [15]) and in assay [9] (setting [16]) were -9.82% and -4.81%, respectively.

The record behind these values is PubChem BioAssay (NCATS).
